# Reference: the supplement of paper PMC6555819
# Experiments:
# Assay in all cases: PBM binding z-score (relative to random genomic background probes); higher = stronger binding; sequences stand for … in GC…GCGATTGACAGCGTAGAATGAAGG
# [1] = tested on: RARb homodimer (NR concentration 270 nM)
# Method in brief: (§1)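 Scanned fluorescence from custom Agilent 4×180K protein-binding microarrays was regression-normalized. Binding z-scores use random background probes as reference. Ligand-free nuclear receptor dimers were incubated on the arrays for 1 h and detected with antibodies against each partner (one per run).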
# [2] = tested on: RARg:RXRa (NR concentration 270 nM, RXRa partner concentration 90 nM)
# Method in brief: as §1
# [3] = tested on: RARg homodimer (NR concentration 270 nM)
# Method in brief: as §1
# [4] = tested on: RXRa DBDmut IVT, anti-RXR (DBD mutation: RXRa K156A/R161A, NR concentration 90 nM)
# Method in brief: as §1
# [5] = tested on: RXRa homodimer (NR concentration 180 nM)
# Method in brief: as §1
# [6] = tested on: THRa:RXRa (NR concentration 90 nM, RXRa partner concentration 90 nM)
# Method in brief: as §1
# [7] = tested on: THRa homodimer (NR concentration 90 nM)
# Method in brief: as §1
# [8] = tested on: VDR homodimer (NR concentration 270 nM)
# Method in brief: as §1
Sequence,PBM binding z-score [1],PBM binding z-score [2],PBM binding z-score [3],PBM binding z-score [4],PBM binding z-score [5],PBM binding z-score [6],PBM binding z-score [7],PBM binding z-score [8]
GCCTGTAGATCAAGGTTAAGAAAGACTAAGCTAA,0.243,0.329,0.0689,0.0892,0.822,1.14,-0.419,-0.568
TAGCCTCGGTCAGATCGGGCCAGTATACGCTATA,0.82,0.738,1.98,-1.02,-0.0826,2.41,-1.11,-1.63
CAAACTAAGTCACCGGAAGGTCAAAGTCCGCATG,4.37,5.3,3,1.01,3.92,3.26,1.51,2.19
ACTAGCAGGCCAAGTTTGGGTCAATCAAACAAAG,2.11,2.43,1.43,-0.255,0.858,2.25,0.6,0.00979
TCTATTAGTTGATTAGGGCAACTGAAACAGCGGA,0.795,0.45,0.804,0.885,0.275,0.533,0.295,0.318
CCAGCCAGGTGAAAGGTAACTCAGTCTGGTACGC,0.43,0.724,0.203,-0.519,1.37,1.55,0.326,-0.192
CCTTACGGGTCAAGGTTATAGCGCGGGTGGTACG,3.48,4.83,4.46,1.19,5.01,2.96,0.728,1.52
CATCCAAGGTCAGAGAGGTCAGTGAATGCCGAGT,5.53,6.35,7.37,3.51,6.54,4.43,2.83,6.11
GCTTACGGATCAAAGGTTATAGCATGAATAGAAT,0.947,1.91,0.963,0.513,3.71,1.64,-0.516,-0.0828
CCTGCTAGGTCAATGTTCAGCTAAAGCAGCTCGC,2.69,3.48,4.07,1.93,1.91,2.34,0.628,0.0912
AGAATGAGGTGATTAAGATCAGGGAATTGCGGTC,0.255,0.185,0.285,0.136,0.381,1.53,0.417,-0.688
ACTTACGGGTTAACGAGGTTATAGCACGCGTATA,1.62,2.26,1.43,1.02,3.01,3.09,0.992,1.96
CCTTACGGGGCACTGACAGGTTATAGCATTTGGA,0.4,0.997,0.998,0.12,0.44,0.141,-0.73,-0.309
TCTTATAGATCAAAGGTTAAGAAAGCCGAAGCCT,1.4,2.16,1.15,1.21,3.93,1.51,-0.709,0.214
TCATATAGTTAAAAGGTGAAAGTCGGTGTGGTAA,1.92,1.69,0.989,1.66,2.31,1.6,0.712,0.721
AGAACGAGGGCAATGAGTTGATAACACGGGTGGC,0.742,1.31,1.53,1.96,0.961,1.04,-0.289,3.3
ACTAGCAGGTCAAGTTTGGGTCACTCAAACAAAG,4.03,7.23,5.73,2.25,4.85,4.38,1.93,2.13
CCTCGGAGGACAGAAGATCAGAGCTGTCCGCTTT,-0.501,-0.0315,0.0841,-0.174,-0.41,-0.0672,-0.73,-0.8
AGTCAAAGTTCACCAGGTAACGTAAGATTCAGCT,4.3,6.02,6.53,4.1,5.25,2.88,0.769,4.32
ATCTCTAGGTAAAAGTTCAGTGAGTCCCGAGGAT,2.32,1.86,1.93,0.855,1.73,1.13,0.291,2.34
CGTCCAGGGTCAGAGAGGTCAGTGAATGCCGAGT,5.27,6.18,6.48,2.79,6.28,4.29,2.13,5.45
CCGACTGGAGCAGAAAGGTTACCATACCATCCGG,2.03,1.32,0.946,-0.179,1.8,0.977,-0.2,0.282
ATCGAAAGGTAGTGAGGTGAGTATACAGAAAGGC,0.406,0.407,0.62,-0.693,0.164,1.5,0.917,-0.237
GGAACGAGAGCATTCGAGTTGATAGCATGGCGAT,-1.06,-0.435,-0.276,0.441,-0.118,1.04,-1.57,-0.57
CCAGACAGGTGAGAAGGTAAATCAGCCTCGATTA,0.187,0.461,0.353,-0.268,0.202,0.113,-0.24,-0.437
GCGACTGGGGCGAAGCAGGTTACCATAAGGTTGG,0.22,-0.0926,-0.296,-1.11,0.0577,1.5,-0.185,-0.569
CCTCGGAGGACTACAGGAGGTCAGAGCTGCCAGA,2.9,2.37,2.06,-0.895,1.93,2.55,0.263,0.359
TCTTGTAGATCAAGCAGGTTAAGATAGCCTGAGT,0.14,0.091,0.0595,0.547,0.359,0.324,-0.172,-0.247
